In the OligoGym collection:

Each sequence was assayed against ZNF77 (assay: pooled miR-30 sensor sort-seq; sequence = guide strand). Conditions: shRNA.
Also: reference of the scale not given here.

Sequence	sensor-assay potency score (higher = more potent)
TAATACATAAAGGTCTTCCCAC	-0.234
TTTTCTCCAAAAATAGACCAGG	-0.35
TTACGGTTGAACACTCTCCCAG	-0.487
TTAGGTACAAAATAAGTGCTAT	0.0583
TATGTCACAGATGCTGTCCTTG	-0.213
TAAAGTAAGTGGGACATCCGAA	-0.639
TACAATTTCTTCATCATTGGAT	0.581
TTCGGTAGGGTAACTCTTGTGC	0.248
TAGACCAGGAATCACTTCCTGT	-0.274
TAACATAAATGTAACAATCCAA	-0.347
TTCCACATTTCTGACATTCATA	-1.1
TAAATGTAACAATCCAAGGAGG	-0.849

These sequences were tested against ZNF829 in the same assay as above. Conditions: shRNA.

Sequence	sensor-assay potency score (higher = more potent)
TTCTTCACATTCATAGAGCTTC	-0.0675
TTCTACATTCTTCACATTCATA	-1.09
TTCTCCAACATCACTTCTTTGT	-0.439
TAATATTTTGGTCTCACACATT	-1.12
TACTTGACTGAAATGTCTCTTC	0.284
TTTACCAGTGTGAATCCTCTGA	0.327
TTGTAGAAGTTCATCATGCATT	-0.541
TTCATCTGTATGGATTCTCTGA	0.0212
TTGACTGAAATGTCTCTTCTTT	0.505
TTGAATAAGTTCTGAGCTCTGA	0.585
TTGAGCAATACTTAAAGGCTTT	-0.25
TGAACTACAACTAAAAGCCTTG	-0.242
